These results are taken from PubChem BioAssay AID463173 (ICCB-Longwood Screening Facility, Harvard Medical School, 2010).

Screen size: about 52,000 compounds; about 4,300 (8.3%) were called active. The list comes from a sample in which actives are over-represented; it also holds similar structures and randomly drawn compounds. A number with no mark means an inactive call. No stated cut-off is given here; in the data, active means survival mostly below about 52% (no sharp cut-off); inactive means mostly above about 56%.

The assay relates to DeltatarO mutant. Kind of assay: growth inhibition of S. aureus wild type versus tarO mutant, primary screen, teichoic acid synthesis inhibitors, RN4220, OD600 (AID 463173). The conditions noted are these: OD600, 18 h, active compounds read low, screened at 18.75 µg/mL (by protocol).
For the compound `C=CCc1ccccc1OCc1nc2ccccc2n1CC`, the survival is 49%.
With `CCC(Oc1ccccc1F)C(=O)Nc1cc(-c2ccccc2)no1` (configuration not stated), the survival is 35% (active).
As for `CCn1c(SCC(=O)Nc2ccc(C)c(C)c2)nnc1-c1nonc1NC(C)=O`, the figure is 110%.
As for `COc1cc2c(=O)n(Cc3ccccc3Cl)c(=O)n(CC(=O)Nc3ccc(C)c(C)c3)c2cc1OC`, the figure is 83%; as for `CCN(C(=O)c1ccc2c(=O)n3c(nc2c1)CCCCC3)c1cc(C)ccc1C`, 89%; as for `Cc1ccc(Cl)cc1N1CCN(C(=O)CCCn2c(=O)[nH]c3ccc(Br)cc3c2=O)CC1`, 29% (active).
In the case of `CCOC(=O)c1c(C)oc2ncnc(Nc3ccc(CC)cc3)c12` it was 85%; in that of `CCOc1ccc(NC(=O)c2cc(S(=O)(=O)N3CCC(C)CC3)cn2C)cc1`, 112%; in that of `COC(=O)Cn1c(C(=O)OC)cc2c1ccn2-c1ccc(F)cc1`, 93%.
As to `CC(C)c1ccc(NC(=O)N2c3ccccc3Sc3ccccc32)cc1`, the survival is 6% (active).
Turning to `COC(=O)c1ccc(NC(=O)CSc2n[nH]c(-c3ccccc3)n2)cc1`, the survival was 88%.
`Cc1ccc(NC(=O)c2cc(-c3ccc(Br)s3)nc3ccccc23)cc1F`: the survival is 59%.
Take `O=C1CC(c2ccccc2)Sc2ccccc2N1Cc1ccccc1F` (configuration not stated): the survival was 96%.
As for `CCCCNC(=O)C1CCC(Cn2c(=O)c3sccc3n(Cc3ccccc3)c2=O)CC1` (configuration not stated), the figure is 71%; as for `CCc1ccc(NC(=O)CSc2nccn2C2CCCC2)cc1`, 70%; as for `Cc1ccc(-c2cc(N)n(Cc3cccc(Cl)c3)n2)cc1`, 55% (active).
On to `Cc1ccccc1NC(=O)c1ccc(NC(=O)N2CCSc3ncccc32)cc1`, for which the survival is -2% (active).
`O=C(CCCn1c(=O)c2cccn2c2cccnc21)NCc1ccccc1Br`: the survival is 130%.
In the case of `COC(=O)c1cc(OC)c(OC)cc1NC(=O)c1ccc2c(c1)CCN2S(=O)(=O)c1ccccc1` it was 66%; in that of `Cc1ccc(C)c(NC(=O)CSc2nc3ccccc3nc2N2CCOCC2)c1`, 85%; in that of `COc1ccc(OC)c(NC(=O)COCc2cc(-c3ccc(F)cc3)on2)c1`, 93%.
For the compound `Cc1cccc(NC(=O)c2ccc(-c3ccccc3)s2)c1`, the survival is 82%.
Take `CCOc1ccc(-c2cc3c(=O)n(Cc4nc(-c5cccc(OC)c5OC)oc4C)ccn3n2)cc1Cl`: the survival is 187%.
In the case of `CCOc1cc(C(=O)Nc2ccncc2)cc(OCC)c1OCC` it was 94%; in that of `CCCSc1nnc2[nH]c(=O)cc(C)n12`, 124%; in that of `Cc1ccc(-n2c(=O)c3c(C)c(C)sc3n(Cc3ccc(F)cc3Cl)c2=O)cc1C`, 38% (active).
As for `CCOc1cccc2sc(NC(=O)c3ccc(S(=O)(=O)N4CCCc5ccccc54)cc3)nc12`, the figure is 74%; as for `Cc1cc(C(=O)Nc2ccc(C(C)C)cc2)c2c(C)nn(-c3ccccc3)c2n1`, 73%; as for `Cc1ccc(-c2nc3nc(C)cc(N4CCN(c5cccc(C)c5C)CC4)n3n2)cc1`, 128%.
In the case of `COc1ccc(OC)c(CNC(=O)CCCn2c(=O)c3cccn3c3cccnc32)c1` it was 97%; in that of `CCCOc1ccc(C(=O)Nc2ccc(-c3cc4ccccc4oc3=O)c(C)c2)cc1`, 71%.
As for `Cc1cccc(NC(=O)COC(=O)CCCC2=NS(=O)(=O)c3ccccc3N2)c1`, the survival is -2% (active).
In the case of `CCOC(=O)c1cc2c(=O)n3ccccc3nc2n(Cc2ccco2)c1=NC(=O)c1ccc(F)cc1` it was 43% (active); in that of `Cc1ccc(-c2nc3ccccn3c2Nc2ccc3c(c2)OCCO3)s1`, 79%; in that of `CCc1ccccc1NC(=O)Cn1nnc(C(=O)NCc2ccco2)c1N`, 93%.
For the compound `Cc1ccc2c(c1)cc1c(=O)n(CC(=O)N3CCCCC3)nc(C)n12`, the survival was 90%.
As for `CSc1nc(NC(N)=S)nc(NC(C)C)n1`, the figure is 76%.
On to `Oc1ccc(NCc2ccccc2OCc2ccc(Cl)cc2)cc1`, for which the survival was 91%.
As for `Cc1ccc(Cl)cc1NC(=O)Cn1c(=O)n(C(C)C)c(=O)c2oc3ccccc3c21`, the figure is 51%; as for `Cc1ccc(Cl)cc1N1CCN(C(=O)CCn2c(=O)c3cccn3c3cccnc32)CC1`, 39% (active).
As to `COc1cc(CN(C(=O)COc2ccccc2Cl)c2ccccn2)cc(OC)c1OC`, the survival was 72%.
In the case of `CCOC(=O)c1cnn2c(C(F)(F)F)cc(-c3ccc(Br)cc3)nc12` it was 102%; in that of `Cc1c(C2=CCN(S(=O)(=O)c3cccc(Cl)c3)CC2)c2ccccc2n1CC(=O)N1CCCC1`, 75%.
In the case of `Cc1ccc(CNC(=O)c2ccc3oc(=O)n(Cc4ccccc4)c3c2)cc1` it was 64%; in that of `CC1CCN(c2nc3ccc(C(=O)NCc4ccccc4)cc3s2)CC1`, 77%.
In the case of `Cc1ccc(CN2CCCn3nc(C(=O)NCCc4ccc(Cl)cc4)cc3C2=O)cc1` it was 71%.
Regarding `Cc1ccc(-n2c(=O)c3c(C)c(C(=O)N(C)C)sc3n(Cc3ccccc3C)c2=O)cc1C`, the survival is 98%.
As for `COc1ccc(Nc2c3c(nc4ccccc24)CCC3)cc1Cl`, the figure is 59%; as for `COc1ccc(C)cc1NC(=O)Cc1ccc(NC(=O)N2CCCCc3ccccc32)cc1`, 67%; as for `COC(=O)c1sc2cccc(F)c2c1S(=O)(=O)Nc1cc(OC)cc(OC)c1`, 8% (active).
In the case of `CCNC(=O)c1cc2n(n1)CCCN(Cc1ccc(C)cc1)C2=O`, the survival is 49%.
In the case of `COc1ccc(CSc2nc3ccncc3n2CC(=O)Nc2cc(C)cc(C)c2)cc1` it was 60% (active); in that of `CCOC(=O)c1c(C)[nH]c(C)c1S(=O)(=O)N1CCC(C(=O)NCc2ccccc2)CC1`, 81%.
In the case of `CCN(CC)C(=O)CSc1nc(-c2ccccc2)cc(-c2ccc(OC)cc2)c1C#N` it was 45% (active); in that of `CCOc1ccc(-c2cc(C(=O)N3CCN(c4cc(Cl)ccc4C)CC3)c3ccccc3n2)cc1`, 58%; in that of `COc1cc(OC)c(NS(=O)(=O)c2cc3c(cc2C)NC(=O)CO3)cc1Cl`, 88%.
`COc1ccc(-n2nc(C(=O)NCCc3ccc(OC)c(OC)c3)c3c4ccccc4n(C)c3c2=O)cc1Cl`: the survival was 95%.
Regarding `COc1cccc(-c2noc(COc3ccccc3Cl)n2)c1`, the survival was 81%.
As for `CCN(CC)CCCNC(=O)CCc1c(C)nc2c(c1C)c(=O)n(C)c(=O)n2C`, the figure is 96%; as for `COc1ccc(OC)c(S(=O)(=O)N2CCC(C(=O)NCCC3=CCCCC3)CC2)c1`, 92%; as for `Cn1nc(C(=O)N2CCN(c3ccc(F)cc3)CC2)c2c1-c1ccccc1SC2`, 77%.
As for `COC(=O)c1ccc(-c2ccc(/C=N/NC(=O)CC3(C)OCCCO3)o2)cc1`, the figure is 96%.
In the case of `Cc1ccc2c(c1)N(C(=O)CCC(=O)Nc1ccc(F)cc1F)CC(C)O2` (configuration not stated) it was 56%.
Turning to `O=c1c2ccccc2nc(-c2ccc(Cl)cc2)n1CCCOc1ccccc1F`, the survival was 57%.
On to `COC(=O)c1cc(NC(=O)c2sc3ncn(Cc4cccc(F)c4)c(=O)c3c2C)cc(C(=O)OC)c1`, for which the survival was 92%.
As for `Cc1ccc(-n2nc3cc(C)c(NC(=O)c4ccc(-c5ccccc5)o4)cc3n2)cc1`, the figure is 46% (active).
`COc1c(C)cccc1C(=O)Nc1ccc(-c2nc3ccccc3s2)c(Cl)c1`: the survival is 68%.
Regarding `CC(C)(C)OC(=O)N1CCC(c2c(C(=O)O)cnn2-c2ccc(F)cc2F)CC1`, the survival was 87%.
With `CCOC(=O)c1c(S(=O)(=O)N2CCCC(C(=O)NCc3cccc(OC)c3)C2)c(C)n(C)c1C` (configuration not stated), the survival is 117%.
With `CCOC(=O)c1[nH]c(C)c(CCC(=O)Nc2cc(Cl)c(OC)cc2OC)c1C`, the survival was 122%.
In the case of `CCC(=O)OCCCNc1nc(-c2ccc(Cl)cc2)nc2ccccc12` it was -2% (active).
Turning to `COc1ccccc1C1Nc2ccccc2-n2c(-c3ccccc3)c3c(=O)n(C)c(=O)n(C)c3c21` (configuration not stated), the survival is 53%.
Turning to `CCOc1ccc(NC(=O)c2oc3ccccc3c2NC(=O)C2CCCCC2)cc1`, the survival is 103%.
As to `CCOC(=O)C1CCCN(C(=O)c2ccc3c(c2)N(Cc2ccc(Cl)cc2)C(=O)c2ccccc2S3=O)C1` (configuration not stated), the survival is 60%.
Regarding `O=C1c2[nH]nc(-c3ccccc3O)c2C(c2cccc(O)c2)N1Cc1cccnc1` (configuration not stated), the survival was 95%.
On to `CC(C)n1c(SCc2ccccc2)nnc1C1CCCN(CC(N)=O)C1` (configuration not stated), for which the survival is 96%.
With `CCc1nnc(NC(=O)c2sc3nc4ccc(OC)cc4cc3c2N)s1`, the survival is 77%.
As to `CCc1ccc(-n2nnc(-c3nsc(NC(=O)c4ccccc4Cl)n3)c2C)cc1`, the survival is 15% (active).
For `Cc1ccc(SCC(=O)Nc2ccc3oc(-c4ccccc4F)nc3c2)cc1`, the survival is 57% (active).
As for `CCc1ccc(-n2nc(CO)c(C(=O)NCCCCc3ccccc3)n2)cc1`, the figure is 47%.
In the case of `O=C(Cn1c(=O)n(Cc2ccc3c(c2)OCO3)c(=O)c2ccc(C(=O)NC3CCCCC3)cc21)Nc1ccccc1F`, the survival was 76%.
As for `Cc1c(C(=O)Nc2ccc(F)c(F)c2)oc2ccc(S(=O)(=O)N3CCCCC3)cc12`, the figure is 52% (active).
In the case of `CCOc1ccc(CN2CCN(C(=O)c3ccco3)CC2)cc1` it was 77%.
As for `O=C(Nc1cccc(-c2nc3cc(Cl)ccc3o2)c1)c1cc([N+](=O)[O-])ccc1N1CCOCC1`, the figure is 40% (active); as for `CCOC(=O)c1cccc(NC(=O)Nc2c(C)n(C)n(-c3ccccc3)c2=O)c1`, 94%; as for `COCCCNC(=O)Cn1cnc2sc(C)c(S(=O)(=O)N3CCC(C)CC3)c2c1=O`, 69%.
As for `Cc1ccc(C)c(N2CCN(C(=O)CCS(=O)(=O)c3ccc4c(c3)CC(=O)N4C)CC2)c1`, the survival was 89%.
As for `CCOC(=O)c1cc2c(=O)n3ccccc3nc2n(Cc2ccco2)c1=NC(=O)c1c(F)cccc1Cl`, the figure is 42%; as for `Cc1ccc(NC(=O)CSc2nnc3scc(-c4ccc(Cl)cc4)n23)cc1`, 49%; as for `Cc1cc(S(=O)(=O)Nc2ccc3oc4c(c3c2)CCCC4)ccc1Cl`, 41% (active).
`CCCSc1oc(-c2cccs2)nc1S(=O)(=O)c1ccc(C)cc1`: the survival is 41%.
In the case of `O=C(COCc1cc(-c2ccc(F)cc2)on1)Nc1cc(Cl)ccc1O` it was 74%; in that of `Cc1ccc(CNC(=O)NCc2noc3ccc(C)cc23)cc1`, 47%; in that of `CCCCN1CC(c2nc3ccccc3n2CCCCOc2cccc(C)c2C)CC1=O` (configuration not stated), 2% (active).
In the case of `CC1CCN(c2nc3c(-c4cccc(Br)c4)nnn3c3ccccc23)CC1` it was 104%.
As to `CCOC(=O)c1cc2oc(C)cc2n1CC(=O)N(C)C1CCCCC1`, the survival is 92%.
In the case of `Cc1oc(-c2ccccc2Cl)nc1CS(=O)(=O)CC(=O)NC(C)CCc1ccccc1` (configuration not stated) it was 76%.
